Assay results reported in PubChem BioAssay (Tox21).
Inconclusive results are not listed. The source made the active and inactive calls. Unless noted, the call rests on the fitted dose curve.

What was measured:
[1] = qHTS assay to identify small molecule agonists of the vitamin D receptor (VDR) signaling pathway - cell viability counter screen (AID 743224; active means well fitted curve in the direction sought with a large enough effect in the repeat runs; an effect the other way counts as inactive or inconclusive; further: nearly all actives have a fitted effect of over 50% in size; further: potency means the concentration at half of the fitted maximal effect)
Summary of the method: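 Here cell health was gauged by luminescent ATP detection (CellTiter-Glo, 30 min RT) in VDR-bla cells that had been incubated with test compounds for 16 h at 37C and 5% CO2.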

[2] = qHTS assay to identify small molecule antagonists of the vitamin D receptor (VDR) signaling pathway - cell viability counter screen (AID 743225; active means well fitted curve in the direction sought with a large enough effect in the repeat runs; an effect the other way counts as inactive or inconclusive; further: nearly all actives have a fitted effect of over 50% in size; further: potency means the concentration at half of the fitted maximal effect; on viability change, negative = cytotoxic: on the % scale 0 is the no-effect control and ±100 the full control effect)
Summary of the method: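 In this counter screen, VDR-bla HEK 293T cells receive test compound plus 3 nM final calcitriol for 16 h at 37C. Room-temperature steps of 2 h with the beta-lactamase substrate, then 30 min with CellTiter-Glo, precede the luminescence read.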

[3] = qHTS assay to identify small molecule agonists of the NFkB signaling pathway (AID 1159509; active means well fitted curve in the direction sought with a large enough effect in the signal ratio in the repeat runs, not every such curve was filed as active; the % refers to the signal ratio; further: series mostly up to about 61 µM; on the % scale 0 is the no-effect control and ±100 the full control effect)
Summary of the method: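 ME-180 NFkB-bla, 2,000 cells/well, overnight plating; cpd pinned in DMSO, 5 h 37 C; B/G FRET substrate 1.5 h RT; ex 405, em 460/530 nm.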

[4] = qHTS assay to identify small molecule agonists of the NFkB signaling pathway - cell viability counter screen (AID 1159515); further: series mostly up to about 61 µM; on the % scale 0 is the no-effect control and ±100 the full control effect; nearly all actives have a fitted effect of over 55% in size
Summary of the method: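 5 hr compound treatment of NFkB-bla ME-180 cells (2,000/well, seeded overnight beforehand), followed by reporter substrate for 1.5 hr. CellTiter-Glo added afterward; luminescence after 30 min RT.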

[5] = qHTS assay to identify small molecule agonists of the endoplasmic reticulum stress response signaling pathway - cell viability counter screen (AID 1159517);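 further: HeLa cells carrying an ER stress response element beta-lactamase reporter; series mostly up to about 61 µM; on the % scale 0 is the no-effect control and ±100 the full control effect; nearly all actives have a fitted effect of over 50% in size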
Summary of the method: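 HeLa cells carrying an ESRE-driven beta-lactamase reporter receive compound for 5 hr at 37 C. Cell viability is then gauged with CellTiter-Glo by luminescence, 30 min at room temperature.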

[6] = qHTS assay to identify small molecule antagonists of the retinoid-related orphan receptor gamma (ROR-gamma) signaling pathway - cell viability counter screen (AID 1159520; active means well fitted curve in the direction sought with a large enough effect in the repeat runs; an effect the other way counts as inactive or inconclusive; further: on the % scale 0 is the no-effect control and ±100 the full control effect; nearly all actives have a fitted effect of over 50% in size)
Summary of the method: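 Cytotoxicity was read from cellular ATP (CellTiter-Glo luminescence) after 16 hr at 37 C with 1 uM doxycycline induction. The inducer was added 2 hr after compound transfer to Tet-on ROR gamma CHO cells.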

[7] = biological target: Nuclear receptor ROR-gamma (Homo sapiens) (UniProt P51449); experiment: qHTS assay to identify small molecule antagonists of the retinoid-related orphan receptor gamma (ROR-gamma) signaling pathway (AID 1159521; active means well fitted curve in the direction sought with a large enough effect in the repeat runs; an effect the other way counts as inactive or inconclusive; further: nearly all actives have a fitted effect of over 50% in size; further: potency means the concentration at half of the fitted maximal effect)
Summary of the method: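 Screening format: cell-based luciferase reporter in CHO cells with doxycycline-inducible RORγ. Compound pre-exposure lasts 2 h, doxycycline is 1 uM final, induction runs 16 h at 37 C, and ONE-Glo luminescence is read.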

[8] = qHTS assay to identify small molecule agonists of the AP-1 signaling pathway (AID 1159526); further: on the % scale 0 is the no-effect control and ±100 the full control effect
[9] = qHTS assay to identify small molecule agonists of the AP-1 signaling pathway - cell viability counter screen (AID 1159525); further: nearly all actives have a fitted effect of over 55% in size
Summary of the method: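 Luminescent ATP readout (Cell Titer Glo, 30 min RT), normalised to DMSO and tetra n-octyl ammonium bromide controls. Cells were ME-180 AP-1-bla in 0.5% dialyzed FBS Opti-MEM, with a 5 h, 37 °C compound exposure.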

[10] = qHTS assay to identify small molecule agonists of the endoplasmic reticulum stress response signaling pathway (AID 1159516; active means well fitted activation curve with a large enough effect in the signal ratio in the repeat runs, not every such curve was filed as active; the % refers to the signal ratio; further: on the % scale 0 is the no-effect control and ±100 the full control effect)
Summary of the method: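 Reporter HeLa cells (ESRE-beta-lactamase) underwent 5 hr compound incubation at 37 C and 5% CO2 in quantitative HTS format. Detection followed 2 hr of FRET substrate loading at room temperature.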

NC1=NCC2c3ccccc3Cc3ccccc3N12 (stereo unspecified)
inactive: Potency [1] | Potency [2] | outcome [3] | outcome [4] | outcome [5] | Potency [6] | Potency [7] | Potency [8]

O=C(O)CN(CCN(CC(=O)O)CC(=O)O)CCN(CC(=O)O)CC(=O)O
inactive: Potency [1] | Potency [2] | outcome [3] | outcome [4] | outcome [5] | activity, negative = cytotoxicity [6] 4.04% [at 19 µM] | activity change, negative = inhibition [7] -6.39% [at 19 µM] | activation [8] -0.136% [at 15.8 µM]

C=Cc1ccccc1
inactive: Potency [1] | Potency [2] | outcome [3] | outcome [4] | outcome [5] | Potency [6] | outcome [9] | Potency [8]

NS(=O)(=O)c1cc(-c2nn[nH]n2)c(NCc2cccs2)cc1Cl
inactive: Potency [1] | Potency [2] | outcome [3] | outcome [4] | outcome [5] | Potency [6] | Potency [7] | Potency [8]

CCOc1ccc2nc(N)sc2c1
inactive: Potency [1] | outcome [3] | outcome [4] | outcome [5] | Potency [6] | Potency [8]

C[C@@H]1CN(c2c(F)c(N)c3c(=O)c(C(=O)O)cn(C4CC4)c3c2F)C[C@H](C)N1
inactive: Potency [1] | Potency [2] | outcome [3] | outcome [4] | outcome [5] | activity, negative = cytotoxicity [6] 2.26% [at 19 µM] | viability change, negative = cytotoxic [9] 1.46% [at 15.8 µM] | activation [8] -6.27% [at 15.8 µM]

CCCOc1ccc2c(c1)CC[C@@H]1[C@@H]2CC[C@]2(C)C(OC)CC[C@@H]12 (stereo partly specified)
inactive: Potency [1] | Potency [2] | outcome [3] | outcome [4] | outcome [5] | Potency [6] | Potency [7]

C=CCCC=C
inactive: Potency [2] | outcome [3] | outcome [4] | Potency [6] | Potency [7] | outcome [9]

CC/C=C\CCOC(=O)C(C)C
inactive: Potency [2] | outcome [3] | outcome [4] | outcome [5] | Potency [6] | outcome [9] | Potency [8]

Cc1nc(N)nc(N)c1-c1ccc(Cl)c(Cl)c1
active: Potency [1] 3.35 µM | Potency [2] 3.79 µM
inactive: outcome [3] | outcome [4] | Potency [6] | Potency [7] | outcome [9]

COC(=O)C(C)O (stereo unspecified)
inactive: Potency [1] | Potency [2] | outcome [3] | outcome [4] | outcome [5] | Potency [6] | outcome [9] | Potency [8]

C1CCOC1
inactive: Potency [1] | outcome [3] | outcome [4] | Potency [6] | outcome [9] | Potency [8]

CCOc1ccccc1N
inactive: Potency [1] | Potency [2] | outcome [3] | outcome [4] | outcome [5] | Potency [6] | outcome [9]
active: Potency [7] 54.1 µM

Cc1ccccc1C(=O)Nc1ccc(C(=O)N2CCCC(O)c3cc(Cl)ccc32)c(C)c1 (stereo unspecified)
inactive: Potency [2] | outcome [3] | outcome [4] | Potency [6] | Potency [7] | outcome [9]

CCCCNc1ccc(C(=O)OCCN(CC)CC)cc1
inactive: Potency [1] | Potency [2] | outcome [3] | outcome [4] | Potency [6] | Potency [7] | outcome [9]

C1CSCCS1
inactive: Potency [1] | outcome [3] | outcome [4] | outcome [5] | Potency [6] | outcome [9] | Potency [8]

COC(=O)/C=C(/C)N
inactive: Potency [1] | outcome [3] | outcome [4] | outcome [5] | Potency [6] | outcome [9] | Potency [8]

CC(C)S
inactive: Potency [1] | Potency [2] | outcome [3] | outcome [4] | outcome [5] | Potency [6] | outcome [9] | Potency [8]

CC(=O)O[C@H]1CC[C@@]2(C)C(=CC[C@@H]3[C@@H]2CC[C@]2(C)C(C(C)=O)=CC[C@@H]32)C1
inactive: Potency [1] | Potency [2] | outcome [3] | outcome [4] | outcome [5] | Potency [6] | outcome [9] | Potency [8]

CO[C@@]1(NC(=O)CSCC#N)C(=O)N2C(C(=O)O)=C(CSc3nnnn3C)CS[C@@H]21
inactive: Potency [1] | outcome [3] | outcome [4] | outcome [5] | Potency [6] | Potency [7] | Potency [8]

C=CCCCCCCCCO
inactive: Potency [1] | outcome [4] | outcome [10] | outcome [5] | Potency [6] | outcome [9] | Potency [8]

O=C1CCCCC1C1CCCCC1 (stereo unspecified)
inactive: Potency [1] | Potency [2] | outcome [3] | outcome [4] | outcome [5] | Potency [6] | Potency [7] | Potency [8]

COc1nc(C)nc(NC(=O)NS(=O)(=O)c2ccccc2OCCCl)n1
inactive: Potency [1] | Potency [2] | outcome [3] | outcome [4] | Potency [6] | outcome [9] | Potency [8]

Cc1ccc(C)c(N)c1
inactive: Potency [1] | Potency [2] | outcome [3] | outcome [4] | outcome [5] | Potency [6] | outcome [9] | Potency [8]

CCC/C=C/CO
inactive: Potency [1] | Potency [2] | outcome [4] | outcome [10] | outcome [5] | Potency [6] | Potency [8]

Cc1onc(-c2ccccc2)c1C(=O)Cl
inactive: Potency [1] | outcome [3] | outcome [4] | outcome [5] | Potency [6] | outcome [9] | Potency [8]

CN1CCN(c2c(F)cc3c(=O)c(C(=O)O)cn(CCF)c3c2F)CC1
inactive: Potency [1] | Potency [2] | outcome [3] | outcome [4] | outcome [5] | Potency [6] | outcome [9] | Potency [8]

Oc1ccccc1C=NCc1ccccc1
inactive: Potency [1] | Potency [2] | outcome [3] | outcome [4] | outcome [5] | Potency [6] | outcome [9] | Potency [8]

CC1=C(CC(=O)O)c2cc(F)ccc2/C1=C\c1ccc(S(C)(=O)=O)cc1
inactive: Potency [1] | Potency [2] | outcome [3] | outcome [4] | outcome [5] | Potency [6] | Potency [7] | outcome [9]

CN(C)Cc1ccccc1
inactive: Potency [1] | Potency [2] | outcome [3] | outcome [4] | outcome [5] | Potency [6] | outcome [9] | Potency [8]
